Source: article PMC7819943, “Rice protein-binding microarrays: a tool to detect cis-acting elements near promoter regions in rice”
In all, about 35,000 sequences were measured (“fluorescence intensity (a.u.)”: median about 10,000, highest 2% from about 52,000 on). The full list was thinned out, with the highest values kept by preference.

biological target: T1, OsWOX13 (Oryza sativa, UniProt Q5QMM3 1-267); test: protein-binding microarray (RPBM); PBS, 2% BSA, 51.3 ng/ul salmon testes DNA, 50 uM zinc acetate, 200 nM TF, 25 C, 1 h; high values mean tight binding; conditions: protein: recombinant; tags: N-terminal polyhistidine and DsRed monomer fusion (pET32a); label: CyDye5-dUTP incorporated in the synthesized complementary strand; 3' TTTTT single-stranded linker to array surface; dsDNA, one strand shown
T1 sequence: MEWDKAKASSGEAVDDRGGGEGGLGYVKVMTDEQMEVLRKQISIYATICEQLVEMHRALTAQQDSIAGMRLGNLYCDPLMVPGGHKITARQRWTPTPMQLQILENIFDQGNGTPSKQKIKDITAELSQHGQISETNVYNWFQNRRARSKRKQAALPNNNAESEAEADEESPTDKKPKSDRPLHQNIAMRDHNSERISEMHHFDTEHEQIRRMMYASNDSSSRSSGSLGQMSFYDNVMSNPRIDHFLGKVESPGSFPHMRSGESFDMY
Outline: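 Using Ni–NTA, transcription factors fused N-terminally to polyhistidine and DsRed were purified after expression in E. coli BL21-CodonPlus. These were incubated at 200 nM with a blocked, double-stranded custom Agilent array for 1 h at 25 °C in a buffer containing 50 µM zinc acetate, and the array was washed. The binding signal is per-feature fluorescence intensity (arbitrary units) on an Axon 4000B scanner.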

Row | Sequence | binding signal
1 | TTCTGTAATTGATGCTCCTGCATTTTAGTGTATAAGTGTACGGAGTCACCTAGTGCAG | 36500 fluorescence intensity (a.u.)
2 | ATAAATGGGCTATTAGATTGACTATAAATGATTTGGAGCCCGGAGTCACCTAGTGCAG | 57100 fluorescence intensity (a.u.)
3 | AATATATGGATAATTGTACTAGATTATCCTATTTCATACACGGAGTCACCTAGTGCAG | 6460 fluorescence intensity (a.u.)
4 | GAAAATAGTATGATTGAAAATGACGTAAAGTGAATAGACCCGGAGTCACCTAGTGCAG | 23000 fluorescence intensity (a.u.)
5 | AGGGTTAAATTGTCAAAATTTGTGCGACACAAACACACTCCGGAGTCACCTAGTGCAG | 10900 fluorescence intensity (a.u.)
6 | GTCCTACATATGCTAAATTGGCAATATGTAAAGATTTACTCGGAGTCACCTAGTGCAG | 4980 fluorescence intensity (a.u.)
7 | ATCCGTCATCTGATTTAATCTCATACGTCCGCTATCCTCCCGGAGTCACCTAGTGCAG | 4210 fluorescence intensity (a.u.)
8 | TAAAATTGAAAATTTGATTGAAATTGGAACGATGTGATGGCGGAGTCACCTAGTGCAG | 64500 fluorescence intensity (a.u.)
9 | ATATTATTATATTATAATTATACTGTATTTATATCTGATACGGAGTCACCTAGTGCAG | 9100 fluorescence intensity (a.u.)
10 | ATCCTTTTCTCCTTTTCTCGCAAAATCTCCAAAACCGCTTCGGAGTCACCTAGTGCAG | 65500 fluorescence intensity (a.u.)
11 | TCAATCAATTAATTAATTAATCGAATTGTGTTATATCTCTCGGAGTCACCTAGTGCAG | 51000 fluorescence intensity (a.u.)
12 | CTCAAATTATTGTTAAACCTTCATATAAATCGACCCCAATCGGAGTCACCTAGTGCAG | 7650 fluorescence intensity (a.u.)
13 | TTATCCAAAACGTCAATTAATATAGAACTAGAGTGAGTACCGGAGTCACCTAGTGCAG | 4500 fluorescence intensity (a.u.)
14 | CGTAGATTTGACCGAACAAATTGTACAGTAATGTACTAGGCGGAGTCACCTAGTGCAG | 20100 fluorescence intensity (a.u.)
15 | AATTAATTAATTAGTCTGTTCTTATTGCTTAGTGTACTACCGGAGTCACCTAGTGCAG | 53600 fluorescence intensity (a.u.)
16 | GATAACTGGTGTGGAGGCTGCGGCGTGGGTGGTAAAGCACCGGAGTCACCTAGTGCAG | 3220 fluorescence intensity (a.u.)
17 | TGGAAGAAATTGATGTAATGCTCTGGCCTTTTCATGGATACGGAGTCACCTAGTGCAG | 8100 fluorescence intensity (a.u.)
18 | TACTAATTACTACTAACCGTTAAAAGTAGCCGCCGGTTAACGGAGTCACCTAGTGCAG | 17800 fluorescence intensity (a.u.)
19 | TCTGATTGCAATCATTCTTGAATTCTGATACATATTGGATCGGAGTCACCTAGTGCAG | 60300 fluorescence intensity (a.u.)
20 | TTTAATTTTGAATTTTAATTAATTGGAGTTTACACGGACTCGGAGTCACCTAGTGCAG | 39800 fluorescence intensity (a.u.)
21 | CTAATTATAAACCTTAATCAGCTAAAATCCTAACCCATCACGGAGTCACCTAGTGCAG | 3290 fluorescence intensity (a.u.)

Row | Sequence | binding signal
22 | GATTAGGTTAATTGAGATCTGCCTTGCTCTGCTCTGCTCGCGGAGTCACCTAGTGCAG | 21500 fluorescence intensity (a.u.)
23 | TCCCATTGATTTGATCCAGCTAATTAATTAATTCGATCCACGGAGTCACCTAGTGCAG | 49900 fluorescence intensity (a.u.)
24 | GATTATAAATTACAAGTGTTAATTTGATGAATTTTGTTATCGGAGTCACCTAGTGCAG | 19500 fluorescence intensity (a.u.)
25 | GTTTAATTAATTATATGTTAATGATTTTCTTTTCATGCCCCGGAGTCACCTAGTGCAG | 65400 fluorescence intensity (a.u.)
26 | CATTTGACTGAACAAGAACAGTAGGATCAATCTTTGTGCACGGAGTCACCTAGTGCAG | 16900 fluorescence intensity (a.u.)
27 | CTAAACACGTCCTATCATGTCACGTAGATAATATGACACGCGGAGTCACCTAGTGCAG | 4110 fluorescence intensity (a.u.)
28 | TCTCTTCCTTGCTGTGGTGGCGGCGGGCGGGAGGGCGGCGCGGAGTCACCTAGTGCAG | 12700 fluorescence intensity (a.u.)
29 | ACTTGACAGCCCTAATTGATCTTATTACATGCAGAGGATCCGGAGTCACCTAGTGCAG | 56300 fluorescence intensity (a.u.)
30 | CGGTCAAATTATCCAAATTAATTAAAGAGGGAACTCGGTCCGGAGTCACCTAGTGCAG | 35300 fluorescence intensity (a.u.)
31 | GTCATTGATTGATCAAGGGATCAATGCAAAACAACGCATTCGGAGTCACCTAGTGCAG | 20300 fluorescence intensity (a.u.)
32 | TGCTAGTTAAATTGGGATAAAATAATGGGCCCATTTATTTCGGAGTCACCTAGTGCAG | 4520 fluorescence intensity (a.u.)
33 | TCACAAAATAATTAACTTTAAAATTAAATTTTAGCAGCAGCGGAGTCACCTAGTGCAG | 15100 fluorescence intensity (a.u.)
34 | TAATAAATTTGACTAGTTATTCAACTTTGACATAAAATCCCGGAGTCACCTAGTGCAG | 11500 fluorescence intensity (a.u.)
35 | CAGGCTGCTTAATTACATATATCTAGATATATATATTATTCGGAGTCACCTAGTGCAG | 3870 fluorescence intensity (a.u.)
36 | ATAAATAAACTTATTTTGAGATAATGGTGTAATAGTGTAGCGGAGTCACCTAGTGCAG | 5300 fluorescence intensity (a.u.)
37 | TGTAAATATATTATGATTGTAGTATAACTTATATAGTATTCGGAGTCACCTAGTGCAG | 10900 fluorescence intensity (a.u.)
38 | AAAAGCAGGTTTACTTACGCCTCATGTTCTCACACTAATTCGGAGTCACCTAGTGCAG | 24400 fluorescence intensity (a.u.)
39 | AACCCAATAACGGTAACTGACAAAACGATGAAAACCAAACCGGAGTCACCTAGTGCAG | 4460 fluorescence intensity (a.u.)
40 | ACAACCAACTGATTGAAGACGTCCACGTGCTTCCTAAGATCGGAGTCACCTAGTGCAG | 35200 fluorescence intensity (a.u.)
41 | TTGTGAAATGTTGATGAGGCTGATTGAGCGAGAAGCAGTGCGGAGTCACCTAGTGCAG | 20000 fluorescence intensity (a.u.)
42 | TGTTGATTGTTGTGTTTAATTGGAGATTGACTATTGAATCCGGAGTCACCTAGTGCAG | 60200 fluorescence intensity (a.u.)

Row | Sequence | binding signal
43 | CTGCTTAATTACTTCAGCCTTTACACATCAGCATATCATACGGAGTCACCTAGTGCAG | 8250 fluorescence intensity (a.u.)
44 | TAGAATTGATGATACTAGCTATAACTTCCGAGTGAGCACACGGAGTCACCTAGTGCAG | 16900 fluorescence intensity (a.u.)
45 | CTCGCCATCTTCGCCGTCCTTGCTTTCTTATATAAATTTTCGGAGTCACCTAGTGCAG | 4080 fluorescence intensity (a.u.)
46 | CTTTGACAGATTGGTGGGAGATAAGAGAAATGAGGAGGTGCGGAGTCACCTAGTGCAG | 51900 fluorescence intensity (a.u.)
47 | AACCAATTTATATTGTCAGAAGAAAATGCATTATATAGGTCGGAGTCACCTAGTGCAG | 6730 fluorescence intensity (a.u.)
48 | TATGATTGATATCCACGAATTGAAGAAGAAGTTGCATTGCCGGAGTCACCTAGTGCAG | 55300 fluorescence intensity (a.u.)
49 | AGTGATCATTGATCTAAACTACTTGCAGGTGACGCACACGCGGAGTCACCTAGTGCAG | 6200 fluorescence intensity (a.u.)
50 | TGAGCTATTAGATTGGTTATAGATGAATTGAAGTTAGTAGCGGAGTCACCTAGTGCAG | 14100 fluorescence intensity (a.u.)
51 | CAGATGTGACTGGTATATATTGAAAGGTGCGAGGCACTGGCGGAGTCACCTAGTGCAG | 9620 fluorescence intensity (a.u.)
52 | TTGCTGATTGTGAATGGTGGGTGCAAGGATACACTTTTCGCGGAGTCACCTAGTGCAG | 23900 fluorescence intensity (a.u.)
53 | GACAGATTAATTAAAGAATCATCATTACTGCGATGCGACCCGGAGTCACCTAGTGCAG | 16600 fluorescence intensity (a.u.)
54 | TAGAAGATAGATTGATTGATTGATATATACTATCTCTATACGGAGTCACCTAGTGCAG | 52600 fluorescence intensity (a.u.)
55 | TTTGCTAATGACAAATTAATTAGGCTTAATAAATTCGTCTCGGAGTCACCTAGTGCAG | 41500 fluorescence intensity (a.u.)
56 | CCATTAGATTAGCACTAATTATCATACTTAGTCATTAGCTCGGAGTCACCTAGTGCAG | 59100 fluorescence intensity (a.u.)
57 | AATTAAATTAGAGTATTCAGTTTGTATATAGTACATTTGTCGGAGTCACCTAGTGCAG | 14000 fluorescence intensity (a.u.)
58 | GGGAAGACGAGATTGAGTGGATCAAAAGCCCTAAACCAATCGGAGTCACCTAGTGCAG | 8660 fluorescence intensity (a.u.)
59 | TAGTCAATTACTACTAGGTATGTGCTATTCATAACCATGACGGAGTCACCTAGTGCAG | 7320 fluorescence intensity (a.u.)
60 | TGAATTACTCAATTGAATTGGTGTTATGTAATAAACTGCTCGGAGTCACCTAGTGCAG | 5970 fluorescence intensity (a.u.)
61 | TTAAAATTAACTTTAAAATTTAAATTTAGATTTTAATTTTCGGAGTCACCTAGTGCAG | 25700 fluorescence intensity (a.u.)
